Measurements published in PubChem BioAssay (NCI).
The panel holds about 79,000 compounds, 15% with a hit somewhere; the sample as a whole holds those more often. No stated cut-off is given here; in the data, active means growth inhibition above about 70%; inactive means the rest.

Columns and labels:
[1] = NCI Yeast Anticancer Drug Screen. Data for the rad50 strain (AID 155);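 further: 0% = growth of vehicle-only cultures of the same strain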; conditions: S. cerevisiae rad50 strain growth inhibition; at 50.0 µM; active compounds read high
Procedure, shortened: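 Relative growth inhibition (compound vs vehicle) was measured in yeast with a defined repair-gene alteration.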

[2] = NCI Yeast Anticancer Drug Screen. Data for the mec2-1 strain (AID 157); conditions: S. cerevisiae mec2-1 strain, at 50.0 µM, active compounds read high
Procedure, shortened: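 Using mec2-1 yeast: add compound, measure growth, express inhibition versus vehicle-treated cultures.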

[3] = NCI Yeast Anticancer Drug Screen. Data for the sgs1 mgt1 strain (AID 161);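 further: 0% = growth of cultures given vehicle only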; conditions: S. cerevisiae sgs1 mgt1 strain, at 50.0 µM, active compounds read high
Procedure, shortened: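 Percent growth inhibition was derived by comparing compound-exposed mutant yeast with vehicle-exposed cultures. The strain carries alterations in DNA damage repair.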

[4] = NCI Yeast Anticancer Drug Screen. Data for the cln2 rad14 strain (AID 165);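 further: 0% = growth equal to vehicle treated cultures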; conditions: S. cerevisiae cln2 rad14 strain, at 50.0 µM, active compounds read high
Procedure, shortened: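 Yeast strain cln2 rad14, bearing defects in cell cycle control and DNA repair, serves as the test system; values reflect growth inhibition compared with vehicle.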

[5] = NCI Yeast Anticancer Drug Screen. Data for the bub3 strain (AID 167); conditions: S. cerevisiae bub3 mutant strain, at 50.0 µM, active compounds read high
Procedure, shortened: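 Screening used yeast with an engineered genetic alteration affecting cell cycle control. Compound-exposed cultures were compared with vehicle cultures, and reduced growth was taken as inhibition.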

[6] = NCI Yeast Anticancer Drug Screen. Data for the mlh1 rad18 strain (AID 175); conditions: S. cerevisiae mlh1 rad18 strain growth inhibition; at 50.0 µM; active compounds read high
Procedure, shortened: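 Steps: expose repair-defective yeast to compound; measure growth; express inhibition against vehicle-treated controls.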

Measured: growth inhibition

COc1ccc(NCC(=O)Nn2c(-c3ccccc3)nc3ccccc3c2=O)cc1
inactive: [1] -37% | [2] -48.2% | [3] 4% | [4] 0.4% | [5] 4.15% | [6] -18.4%

COC(=O)[C@]1(C)CCC[C@@]2(C)[C@H]1CC=C1C=C(C(C)C)CC[C@@H]12
inactive: [1] 50% | [2] 1.15% | [3] 22.8% | [4] 4.6% | [5] -1.95% | [6] 24.4%

CCC(CC)CC1CCCCC1O (stereo unspecified)
inactive: [1] -30.7% | [2] -44% | [3] -46.9% | [4] -17.2% | [5] -48.7% | [6] -11.9%

CCCCNC(=S)N(CCCC)CCCC
inactive: [1] 21.8% | [2] 18.2% | [3] 10.3% | [4] -16.2% | [5] 30.9% | [6] 13.1%

Nc1cc(=O)[nH]c2ncnn12
inactive: [1] 18.2% | [2] -12% | [3] 2.4% | [4] 6.2% | [5] 4% | [6] 20.1%

O=C1C2C3C=CC(C3)C2C(=O)N1c1ncc([N+](=O)[O-])s1 (stereo unspecified)
inactive: [1] 17.8% | [2] -6.85% | [3] 26.9% | [4] -57.9% | [5] -14.2% | [6] 12.3%

CCCC(C)(C)CO
inactive: [1] 1.75% | [2] 1.35% | [3] -1.85% | [4] 5.6% | [5] 9.3% | [6] 5.75%

CN(C)CCCNC(=O)N/N=C/c1ccc(O)cc1
inactive: [1] -10.2% | [2] -25.1% | [3] 7% | [4] 17.8% | [5] 1.65% | [6] -25.2%

CC(C)OC(=O)N[C@@H]1c2ccccc2CC[C@H]1I
inactive: [1] 24.5% | [2] 5.8% | [3] 19.3% | [4] -36.5% | [5] 24.7% | [6] 3.55%

O=C(O)COCC(=O)N(CCOCCN(Cc1ccccc1)C(=O)COCC(=O)O)Cc1ccccc1
inactive: [1] -18.4% | [2] 0.75% | [3] 7.25% | [4] 26.6% | [5] 0.7% | [6] 4.1%

O=C(c1ccccc1)[C@H]1Nc2ccc(Cl)cc2[C@H]2c3ccccc3O[C@H]21
inactive: [1] 33.9% | [2] -6.7% | [3] 12.4% | [4] 18.8% | [5] -1.45% | [6] 2.5%

Cc1cc(C)c(/C(O)=C/C(=S)N2CCOCC2)c(C)c1
inactive: [1] 33.5% | [2] 14.1% | [3] 43.1% | [4] -33% | [5] -15.3% | [6] 32.6%

O=C(Cc1ccccc1)NC(CSSCC(NC(=O)Cc1ccccc1)C(=O)O)C(=O)O (stereo unspecified)
inactive: [1] 26.3% | [2] 10.8% | [3] 36.6% | [4] -37.1% | [5] 3.2% | [6] 11.1%

CCN(CC)c1nc(N(CC)CC)nc(N(CC)CC)n1
inactive: [1] -1% | [2] 14.8% | [3] 2.75% | [4] -30.6% | [5] 13.8% | [6] 0.2%

Cc1cc2c(cc1Cl)SC(NNc1ccc([N+](=O)[O-])cc1)=NS2(=O)=O
inactive: [1] 34.6% | [2] 2.4% | [3] 4.6% | [4] -7.85% | [5] -19.6% | [6] 26.9%

COc1ccc(-c2cc(=O)c3c(O)c(OC)c(O)c(OC)c3o2)cc1OC
inactive: [1] -0.4% | [2] -37.5% | [3] 5.1% | [4] 5.15% | [5] 29.7% | [6] 20%

CC(=O)C(C)(C)O
inactive: [1] 45.4% | [2] -5.55% | [3] 48.8% | [4] -8.7% | [5] 14.2% | [6] 38.9%

N#CC1=C(c2ccccc2)NN(Cc2ccccc2)C(c2ccc(Cl)cc2)CC1=O (stereo unspecified)
inactive: [1] 31.9% | [2] 7.25% | [3] 8.25% | [4] -44.1% | [5] 2.6% | [6] 30.6%

CNn1c(-c2ccc(C)cc2)n[nH]c1=O
inactive: [1] 8.95% | [2] 0.25% | [3] -5.95% | [4] 4.15% | [5] 18.7% | [6] 19.9%

CC(=O)O[C@@H]1[C@@H](C)[C@]2(CC(c3ccoc3)OC2O)C2CCC3O[C@]3(C)[C@]2(C)[C@@H]1OC(C)=O (stereo partly specified)
inactive: [1] -16% | [2] -20.1% | [3] -42.6% | [4] -12.2% | [5] -39.5% | [6] -28.4%

CN(C)c1nc(NN)c2c(-c3ccccc3)c(-c3ccccc3)oc2n1
inactive: [1] 10.2% | [2] 3.9% | [3] 2.3% | [4] 9.35% | [5] 20.2% | [6] -11.2%
